Measurements from PubChem BioAssay AID463173 (ICCB-Longwood Screening Facility, Harvard Medical School, 2010).
Hit rate of the full screen: of about 52,000 compounds, about 4,300 (8.3%) were called active. Rule as the data show it: active = survival mostly below about 52% (no sharp cut-off); inactive = mostly above about 56%. For the sample, actives were picked, then their nearest neighbours and some compounds at random.

Test system: DeltatarO mutant
Assay: growth inhibition of S. aureus wild type versus tarO mutant, primary screen, teichoic acid synthesis inhibitors, RN4220, OD600 (AID 463173)
Conditions: OD600, 18 h, active compounds read low, screened at 18.75 µg/mL (by protocol)

| SMILES | survival |
| --- | --- |
| CCOc1ccc(C(=O)CSc2nc3c(c(=O)n(C)c(=O)n3C)n2C(C)C)cc1 | 77% (inactive) |
| O=C(Nc1nc(-c2ccc(Br)cc2)ns1)c1ccc(F)cc1 | 52% (inactive) |
| O=C(NCCn1cc(SCc2ccc(Br)cc2)c2ccccc21)c1cccs1 | 110% (inactive) |
| Cc1c(-c2cccc(NC(=O)Nc3ccccc3)c2)nc2ncccn12 | 76% (inactive) |
| CCNC(=O)CC1C(=O)N(c2ccccc2)C(=O)N1Cc1ccc(F)cc1 (stereo not drawn) | 74% (inactive) |
| Cc1nc(-c2ccc(C)c(N3CCN(C(=O)Nc4ccc(Br)cc4)CC3)c2)no1 | 17% (active) |
| Cc1ccc(-c2csc(-c3nc(-c4ccc(Br)s4)cs3)n2)cc1 | 82% (inactive) |
| N#Cc1c(/N=C/c2ccco2)oc(-c2ccccc2)c1-c1ccccc1 | 98% (inactive) |
| O=C(Cn1ccc2cc(S(=O)(=O)N3CCCC3)ccc21)NCc1ccc(Cl)cc1 | 84% (inactive) |
| Cc1cc(C)c(S(=O)(=O)NCC(c2ccc(N(C)C)cc2)N2CCOCC2)c(C)c1 (stereo not drawn) | 69% (inactive) |
| Nc1nc(SC#CC(F)(F)F)ns1 | 13% (active) |
| Cc1ccc(CNS(=O)(=O)c2ccc(-c3cnc(C4CC4)o3)cc2)cc1 | 76% (inactive) |
| O=C(NC1CCCC1)c1ccc2c(=O)n(Cc3ccccc3)c(SCc3cccc(F)c3)nc2c1 | 72% (inactive) |
| CC(O)Cc1nsc(NC(=O)c2cccs2)n1 (stereo not drawn) | 81% (inactive) |
| CCOc1ccc(/C=C/c2nc(C#N)c(NCc3ccc(OC)cc3)o2)cc1 | 68% (inactive) |
| COc1ccc(OCC(=O)Nn2cnnc2)cc1 | 73% (inactive) |
| Cn1nc(-c2ccccc2F)c2cc(C(=O)NCc3ccccc3Cl)sc21 | 56% (active) |
| CCC(Cn1nnc2ccccc2c1=O)NC(=O)Nc1cc(Cl)ccc1OC (stereo not drawn) | 71% (inactive) |
| Cc1ccc2nc(-c3ccco3)c(Nc3ccc4c(c3)OCCO4)n2c1 | 67% (inactive) |
| CCS(=O)(=O)N1CCc2cc(C(=O)NCc3ccc(OC)cc3)ccc21 | 89% (inactive) |
| CCOc1ccc(/C=C/C(=O)NCc2ccco2)cc1OC | 83% (inactive) |
| O=C(NCc1ccc(Cl)cc1)C1CCN(C(=O)c2cnn(-c3ccccc3)c2-n2cccc2)CC1 | 65% (inactive) |
| CCCN(CCC)C(=O)CSc1c2c(nc3ccc(Cl)cc13)CCCC2 | 38% (active) |
| COc1ccccc1C(OC(=O)c1ccco1)C(=O)NCC1CCCO1 (stereo not drawn) | 85% (inactive) |
| CCCCOC(=O)/C(C#N)=C/c1ccc(-c2ccc(Br)cc2)o1 | 68% (inactive) |
| Cc1ccc(-n2ncc(C(=O)NCc3ccccn3)c2C2CCN(C(=O)OC(C)(C)C)CC2)c(C)c1 | 63% (inactive) |
| CCc1ccc(NC(=O)CC2C(=O)N(c3ccc(C)cc3)C(=O)N2CCc2ccncc2)cc1 (stereo not drawn) | 81% (inactive) |

| SMILES | survival |
| --- | --- |
| CC(=O)Nc1ccc(NC(=O)Cn2c(=O)ccc3cc(S(=O)(=O)N4CCC(C)CC4)ccc32)cc1 | 84% (inactive) |
| Cc1cc(NC(=O)OC2CCCC2)ccc1NC(=O)OC1CCCCC1 | 75% (inactive) |
| CCC(Cn1nnc2ccccc2c1=O)NC(=O)Nc1ccc(C)cc1C (stereo not drawn) | 44% (active) |
| COc1ccc2[nH]c3c(c2c1)CCN(C(=O)c1cccc(Cl)c1)C3c1ccc(F)cc1 (stereo not drawn) | 77% (inactive) |
| CCn1cc(C(=O)NCCCOC)c(=O)c2cc(S(=O)(=O)N3CCCC3)ccc21 | 92% (inactive) |
| Cc1ccc(N2C(=O)SC(Nc3ccccc3)C2=O)cc1 (stereo not drawn) | 83% (inactive) |
| O=S(=O)(NC1CCCCC1)c1cc(Cl)ccc1Cl | 96% (inactive) |
| CCOc1ccc2c(c1)c(=O)c(C(=O)c1ccccc1)cn2Cc1ccccc1F | 83% (inactive) |
| CC1(C)CC(=O)C=C(NCC2CCNCC2)C1 | 95% (inactive) |
| CC(C)Oc1ccc(CNC(=O)c2ccc3c(c2)N(C)C(=O)C2CCCCN32)cc1 (stereo not drawn) | 37% (active) |
| Cc1ccc(Cc2c(C)nc3c(-c4ccccc4)c(C)[nH]n3c2=O)cc1 | 0% (active) |
| CCN(c1ccc(C)cc1)S(=O)(=O)c1nnc(NC(=O)c2cccs2)s1 | 14% (active) |
| COc1ccccc1NC(=O)Cn1c(=O)n(CCc2ccccc2)c(=O)c2sc3ccccc3c21 | 74% (inactive) |
| N#CC(C#N)=C(C#N)c1cc2c([nH]1)CCCC2 | 81% (inactive) |
| COc1cc(Cl)c(NC(=O)CN(C)S(=O)(=O)c2ccc3c(c2)CCCC(=O)N3)c(OC)c1 | 83% (inactive) |
| CCCCC(=O)Nc1cc(-c2nc3cccnc3s2)ccc1C | 35% (active) |
| COC(=O)c1c(NC(=O)c2cc(=O)c3c(C)cc(C)cc3o2)sc2c1CCCC2 | 61% (inactive) |
| COc1ccc(-n2ccnc(NCCc3ccc(S(N)(=O)=O)cc3)c2=O)cc1 | 66% (inactive) |
| Cc1cccc(C)c1-n1ncc(C(=O)NCCN2CCN(C)CC2)c1C1CCN(C(=O)OC(C)(C)C)CC1 | 8% (active) |
| CCNc1nc(Cl)nc(NC2CCCCC2)n1 | 90% (inactive) |
| O=C(O)c1ccc(N=NSCCO)cc1 | 79% (inactive) |
| Cc1ccc2[nH]c(C)cc(=S)c2c1 | 45% (active) |
| Nc1c(C(=O)Nc2cccc(F)c2)sc2nc(-c3cccs3)ccc12 | 69% (inactive) |
| CCOc1ccc(CNC(=O)C2CCCN(S(=O)(=O)c3ccc4c(c3)CCCC(=O)N4)C2)cc1 (stereo not drawn) | 75% (inactive) |
| COc1ccc(NC(=O)C2=C(C)Nc3ncnn3C2c2ccc[nH]2)cc1 (stereo not drawn) | 94% (inactive) |
| CCOc1ccc(CCNC(=O)c2nnc(Cc3ccc(Cl)cc3Cl)o2)cc1OCC | 83% (inactive) |
